Assay results reported in the antibiotic and cytotoxicity screens of Wong et al. (2023).
The whole screen tested about 39,000 compounds, of which about 3,300 (8.5%) were called active. The entries come from a sample that favours actives as a whole.

Each compound was assayed on HepG2 (assay: cytotoxicity call (relative viability < 0.9)). Conditions: 10 µM.
In the case of `C[C@@H]1CCCCO[C@@H](CN(C)Cc2ccc3c(c2)OCO3)[C@H](C)CN([C@H](C)CO)C(=O)c2cc(NC(=O)CCC(F)(F)F)ccc2O1`, the cytotoxicity call is reported as “inactive”. In the case of `C[C@@H]1CCCCO[C@H](CN(C)C(=O)c2ccncc2)[C@H](C)CN([C@@H](C)CO)C(=O)c2cc(NS(=O)(=O)c3ccc(Cl)cc3)ccc2O1`, the cytotoxicity call is reported as “inactive”. With `CC(C)NC(=O)Nc1ccc2c(c1)C(=O)N([C@H](C)CO)C[C@H](C)[C@H](CN(C)C(=O)C1CCCCC1)OCCCC[C@@H](C)O2` the cytotoxicity call was “inactive”. `CCn1nnnc1NCc1cccn1C` was tested, and the cytotoxicity call was “inactive”. In the case of `CN(C)CCCCNC(=O)[C@H]1C[C@H]2C(=O)NCC(=O)N2[C@H]1c1cccc(OCCO)c1`, the cytotoxicity call is reported as “inactive”. For `C[C@@H]1CN([C@@H](C)CO)C(=O)c2cc(C#CC3(O)CCCC3)cnc2O[C@@H]1CN(C)C(=O)Nc1ccc2c(c1)OCO2`, the cytotoxicity call was “inactive”. In the case of `C[C@H](CO)N1C[C@H](C)[C@H](CN(C)C(=O)Nc2cccc3ccccc23)Oc2ccc(NC(=O)Nc3cccc4ccccc34)cc2C1=O`, the cytotoxicity call is reported as “active”. `O=C(C[C@H]1CC[C@@H]2[C@H](COC[C@H](O)CN2C(=O)C2CC2)O1)NCc1ccncc1` was tested, and the cytotoxicity call was “inactive”. With `COc1ccc(NC(=O)Nc2ccc3c(c2)CC(=O)N([C@@H](C)CO)C[C@@H](C)[C@@H](CN(C)Cc2ccc(Oc4ccccc4)cc2)O3)cc1` the cytotoxicity call was “active”. With `C[C@@H]1CCCCO[C@@H](CN(C)C(=O)Cc2ccccc2)[C@@H](C)CN([C@@H](C)CO)C(=O)c2cc(NC(=O)NC3CCCCC3)ccc2O1` the cytotoxicity call was “inactive”. In the case of `C[C@H](CO)N1C[C@H](C)[C@H](CN(C)C(=O)Nc2ccc3c(c2)OCO3)OCc2cnnn2CCCC1=O`, the cytotoxicity call is reported as “inactive”. With `COC(=O)COc1nsnc1N1CCOCC1` the cytotoxicity call was “inactive”. `NNC(=O)c1cccc(C(F)(F)F)n1` was tested, and the cytotoxicity call was “inactive”. For `C[C@H](CO)N1C[C@H](C)[C@@H](CN(C)C(=O)Nc2cccc(F)c2)OCc2ccccc2-c2ccccc2C1=O`, the cytotoxicity call was “inactive”. With `Cc1ccc(N(c2ccc(C)cc2)c2cccnc2)cc1` the cytotoxicity call was “inactive”. With `Cc1c2oc3c(C)ccc(C(=O)N[C@@H]4C(=O)N[C@@H](C(C)C)C(=O)N5CCC[C@H]5C(=O)N(C)CC(=O)N(C)[C@@H](C(C)C)C(=O)O[C@@H]4C)c3nc-2c(C(=O)N[C@@H]2C(=O)N[C@@H](C(C)C)C(=O)N3CCC[C@H]3C(=O)N(C)CC(=O)N(C)[C@@H](C(C)C)C(=O)O[C@@H]2C)c(N)c1=O` the cytotoxicity call was “active”. `COc1ccc(S(=O)(=O)N(C)C[C@H]2Oc3c(NS(=O)(=O)c4ccc(C)cc4)cccc3C(=O)N([C@H](C)CO)C[C@H]2C)cc1` was tested, and the cytotoxicity call was “inactive”. For `COc1ccc(S(=O)(=O)Nc2ccc3c(c2)C(=O)N([C@@H](C)CO)C[C@H](C)[C@@H](CN(C)Cc2ccc(Cl)c(Cl)c2)OCCCC[C@H](C)O3)cc1`, the cytotoxicity call was “active”. `CCc1c(O)cc(O)c(C(=O)c2ccc(OCCN3CCOCC3)c(OC)c2)c1CC(=O)N(CCOC)CCOC` was tested, and the cytotoxicity call was “active”. For `CC(C)NCC(O)c1ccc(NS(C)(=O)=O)cc1.Cl` (stereo not given), the cytotoxicity call was “inactive”. With `CCCCCCO[C@H](C)c1c(c/2[nH]c1/C=C/1\N=C(/C=C/3\NC4=C(CC(=O)C4=C3C)C3=N/C(=C2)[C@@H](C)[C@@H]3CCC(=O)O)C(=C1C)CC)C` the cytotoxicity call was “active”. For `CCOC(=O)Cc1csc(/C(=N/O)C(N)=O)n1`, the cytotoxicity call was “inactive”. For `COCC#Cc1cnc2c(c1)C(=O)N([C@H](C)CO)C[C@@H](C)[C@@H](CN(C)C(=O)CN1CCOCC1)O2`, the cytotoxicity call was “inactive”. For `S=c1[nH]cnc2nc[nH]c12`, the cytotoxicity call was “active”. In the case of `C[C@@H]1CN([C@H](C)CO)C(=O)c2cc(NS(=O)(=O)c3cn(C)cn3)ccc2O[C@@H]1CN(C)C(=O)Nc1ccccc1`, the cytotoxicity call is reported as “inactive”.
